Source: PubChem BioAssay
KB-V1 cytotox = KB-V1 MDR subline cytotoxicity; KB-V1 MDR cells viability, CellTiter-Glo, 72 h; Potency, µM (doses to about 46.1 µM), actives largely listed as cytotoxic; 3.4% of 400,000 active; note: nearly all actives have a fitted effect of over 60% in size
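In this primary screen, KB-V1 cells overexpressing P-gp are incubated with library compounds (lowest to highest concentration) for 72 h at 37 degrees C before a luminescent ATP viability read.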
KB-3-1 cytotox = KB-3-1 parental cell cytotoxicity; KB-3-1 viability, CellTiter-Glo ATP luminescence, 72 h; Potency, µM (doses to about 46.1 µM), actives largely listed as cytotoxic; 1.4% of 400,000 active; AID 1347075; note: nearly all actives have a fitted effect of over 60% in size
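Luminescent ATP read-out (CellTiter-Glo) measures survival of drug-naive KB-3-1 cells after 72 h compound exposure at 37 °C. Titration series was screened from lowest to highest concentration, with DMSO vehicle plates as background controls.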
DT40 TDP1 CPT = growth inhibition of DT40 Tdp1-/-;hTDP1 cells with camptothecin (screen for TDP1 inhibitors) | chicken DT40 Tdp1-/-;hTDP1 cells + 20 nM CPT, ATP luminescence, 48 h | 12% of 420,000 active | Potency, µM (highest dose often 46.2 µM), without a hit: at the top dose activity change, negative = growth inhibition, actives largely listed as inhibitors; note: nearly all actives have a fitted effect of over 55% in size
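Chicken DT40 Tdp1-/- cells stably complemented with human TDP1 were seeded at 400 cells/well in medium containing 20 nM camptothecin, exposed to pin-transferred compounds, and grown at 37 °C for at least 48 hr. Viability was read as ATP luminescence.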
HT1080 IDH1KD tx = kills HT-1080 cells with IDH1 knockdown. HT-1080 IDH1 knockdown viability, ATP luminescence, 48 h. AID 686971. Potency, µM (doses to about 46.1 µM), for inactives: top-dose activity, negative = toxicity, usual class: cytotoxic. 2% of 360,000 active;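 note: 0% = DMSO wells and -100% = cell-free medium wells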
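% activity derives from luminescence (CellTiter-Glo), normalised to DMSO and no-cell wells. HT-1080-IDH1KD cells, 750/well, had 48 h compound exposure at 37 °C.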
HT1080-NT tox = kills 2HG-producing HT-1080-NT fibrosarcoma cells | HT-1080-NT fibrosarcoma viability, CellTiter-Glo ATP luminescence, 48 h | Potency, µM (titrated, usually from 46.1 µM), for inactives: top-dose activity, negative = less viability, most hits filed as cytotoxic | 1.6% of 360,000 active;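 note: NT is the 2HG producing partner of a matched IDH1 knockdown line; 0% = DMSO-treated cells and -100% = media-only wells without cells; nearly all actives have a fitted effect of over 55% in size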
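Fibrosarcoma NT cells, 750 per well in 5% FBS RPMI, were exposed to compound for 48 hours. Viability: CellTiter-Glo luminescence.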
DT40 TDP1 no CPT = qHTS for Inhibitors of human tyrosyl-DNA phosphodiesterase 1 (TDP1): qHTS in cells in absence of CPT; AID 686978, 2013; DT40 Tdp1-/- hTDP1 cells, no CPT, ATP luminescence, 48 h; Potency, µM (series often up to 46.2 µM), inactives show top-dose activity change, negative = growth inhibition, actives largely listed as inhibitors; 15% of 420,000 active; note: nearly all actives have a fitted effect of over 55% in size
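Seeded 400 DT40-hTDP1 cells/well (vehicle DMSO, no 20 nM CPT); pinned compounds; ≥48 hr at 37 °C; CellTiter-Glo luminescence as viability measure.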
Active calls of the source: *; i = inactive; ? = inconclusive; . = not tested or not shown. A selection: hits, their analogues and other compounds. The true share with any hit is near 19%. Calls come from the whole dose curve; as a rule, active = well fitted curve in the direction sought with a large enough effect; inconclusive = small, poorly fitted or top-dose-only effect, or another doubt; inactive = no such curve, though single readings can be large; an effect the other way counts as inactive or inconclusive. Unless noted, % is set by controls: 0 for no effect and ±100 for the full control effect; potency is the fitted concentration of half-maximal effect.

SMILES	KB-V1 cytotox	KB-3-1 cytotox	DT40 TDP1 CPT	HT1080 IDH1KD tx	HT1080-NT tox	DT40 TDP1 no CPT
CCOC(=O)C1CCCN(S(=O)(=O)c2cc(C(=O)OC)n(C)c2)C1 (centres undefined)	?	?	16µM*	-9%	-9%	16µM*
O=C(NCc1ccccc1)c1cc2ccc3cccnc3c2[nH]1	i	i	?	.	.	?
c1ccc(CSc2nnc(SCc3ccccn3)s2)nc1	16µM*	i	-28%	9%	19%	-4%
CCSc1nc(-c2ccccc2)nc2c1CCCC2	i	i	?	9%	-9%	?
COc1cccc(NC(=O)C2(C)CCN2C(=O)Cc2cccc3ccccc23)c1 (centres undefined)	i	i	?	-11%	-9%	?
COC(=O)Cc1nnc(NC(=O)c2ccccc2)s1	i	i	-8%	-4%	0%	-28%
CCCN1CCN(CCCNC(=O)c2cc3c(s2)-c2ccccc2OC3)CC1	?	i	?	?	23µM*	?
O=C(CCCN1C(=O)c2cccc3cccc(c23)C1=O)N1CCN(c2ccccc2)CC1	i	i	?	-5%	1%	?
CCOc1ccccc1NC(=O)CN1C(=O)COc2ccc(C)cc21	?	i	4%	-16%	-3%	-29%
Cn1c(=O)c2c(nc(NCc3ccco3)n2Cc2ccc(Cl)cc2Cl)n(C)c1=O	i	i	12µM*	4%	9%	10µM*
CCOc1ccc(NC(=O)[C@@H](c2ccccc2)N2Cc3ccccc3C2=O)cc1	i	i	-8%	.	.	?
Cc1n[nH]c(C)c1S(=O)(=O)N(CC(=O)NCc1ccccc1Cl)c1ccc(C(C)C)cc1	i	i	?	.	.	16µM*
CC(NC(=O)c1c(O)c2ccccc2n(C)c1=O)c1ccccc1 (centres undefined)	?	?	23µM*	-7%	-17%	18µM*
CCN1CCN(C(c2ccccn2)c2c(NC(=O)c3ccccc3)sc(C)c2C)CC1 (centres undefined)	?	?	8.2µM*	-23%	-30%	8.2µM*
Cc1ccc(-c2cn3cccnc3n2)cc1NC(=O)C(C)(C)Oc1ccc(Cl)cc1	.	.	?	.	.	18µM*
COc1ccccc1Cn1c(C)c(C(=O)NCc2ccc(C#N)cc2)sc1=O	16µM*	i	?	-28%	-27%	?
Oc1ccc(Cn2ccnc2)c2cccnc12	i	?	13%	?	?	?
CCOC(=O)c1c(S(=O)(=O)N2CCCC(C(=O)Nc3cccc(C#N)c3)C2)c(C)n(C)c1C (centres undefined)	i	i	?	.	.	?
CCOc1ccc(CCNC(c2cccc(Cl)c2)c2nnc(-c3ccccc3)o2)cc1OCC (centres undefined)	i	i	16µM*	.	.	26µM*
CC/C(=N\NC(=S)Nc1cc(C)ccc1C)c1ccc(OC(F)F)cc1	?	i	?	-19%	-11%	16µM*
COc1cccc(Oc2nc(N)ncc2[N+](=O)[O-])c1	i	i	-19%	0%	-1%	-18%
Oc1c(C(Nc2ccccn2)c2ccccn2)ccc2cccnc12 (centres undefined)	5.8µM*	15µM*	0.82µM*	8.2µM*	?	0.82µM*
COc1ccc(CN2C(=O)/C(=C/c3ccncc3)SC2=S)cc1	i	i	23µM*	?	?	9.2µM*
O=C(CSc1nnc(CNC(=O)c2cccc(F)c2)n1-c1ccccc1)Nc1ccccc1F	i	i	-24%	.	.	-26%
O=S(=O)(Nc1ccc(Cc2ccncc2)cc1)c1ccc(Br)s1	15µM*	?	-26%	-4%	?	?
SMILES	KB-V1 cytotox	KB-3-1 cytotox	DT40 TDP1 CPT	HT1080 IDH1KD tx	HT1080-NT tox	DT40 TDP1 no CPT
O=C(Nc1nnc(-c2ccc3c(c2)CCCC3)o1)C1CCCCC1	?	i	15µM*	6%	-1%	?
CC1CCc2c(C(=O)NCc3ccco3)csc2C1 (centres undefined)	i	i	?	-1%	14%	15µM*
COc1ccc(Cn2c(C3CCCCC3)nc3c(c(=O)c4ccccc4n3C)c2=O)cc1	?	i	?	6%	3%	16µM*
CN(Cc1ccccc1)C(=O)c1cccc(NC(=O)Cc2cccc(NC(=O)C3CCN(C(=O)c4ccccc4)CC3)c2)c1	i	i	?	-3%	2%	?
CCN1CCc2c(sc(NC(=O)Cc3ccccc3)c2C(N)=O)C1	i	i	1%	1%	3%	-28%
CC(=O)Nc1cccc(NC(=O)c2c(-c3ccccc3Cl)noc2C)c1	16µM*	i	?	-12%	-7%	?
Cc1ccc(NC(=O)C2CCCN(S(=O)(=O)c3ccc4c(c3)oc(=O)n4C)C2)cc1Cl (centres undefined)	i	i	?	.	.	?
CCN1/C(=C/c2ccc3cc(C)ccc3[n+]2CC)Sc2cc(C)ccc21	i	?	0.29µM*	23µM*	16µM*	0.013µM*
O=S(=O)(c1ccc(Br)cc1F)N1CCCCC1CCO (centres undefined)	i	i	7%	6%	13%	-7%
Cn1ncc2c(NCc3ccccc3)nc(NCCCO)nc21	i	i	-9%	-1%	0%	11%
O=C(OCC(=O)N1CCN(C(=O)COC(=O)c2ccc(O)cc2O)CC1)c1ccc(O)cc1O	i	i	-28%	7%	6%	?
Clc1ccc(CSc2nccn2Cc2ccccc2)cc1	?	?	?	-21%	-14%	16µM*
Cc1nn(CC(=O)NCCc2ccccc2Cl)c(=O)c2nn(-c3ccccc3)c(C)c12	.	.	-22%	.	.	-22%
COc1cc(C(=O)NC(=S)Nc2ccc(Cc3ccncc3)cc2)cc(OC)c1OC	i	i	?	7%	-9%	?
CN(C)C1(CNC(=O)COc2ccc(C(C)(C)C)cc2)CCCCC1	i	i	?	.	.	?
CCOc1ccc2nc(N(CCCN(C)C)C(=O)c3ccc(S(=O)(=O)N4CCc5ccccc5C4)cc3)sc2c1	?	i	?	?	?	?
